Some test systems named below: DU-145 prostate; K-562 leukemia; MALME-3M melanoma; MDA-MB-231 breast; RXF 393 renal; SF-268 CNS; SF-295 CNS; SF-539 CNS; UACC-257 melanoma; M14 melanoma; HCT-15 colon; HT29 colon; SNB-75 CNS; SNB-19 CNS; U251 CNS; SK-MEL-5 melanoma; UACC-62 melanoma; LOX IMVI melanoma; SK-MEL-28 melanoma; PC-3 prostate.
Holding throughout (experiment): NCI-60 one-dose screen, 48 h (100 = growth as untreated, 0 = no growth, -100 = all killed)
Common to all, as to conditions: 10 µM unless noted

Compounds without any hit were thinned out: in the full panel of roughly 83,000, 20% have a hit.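 Method: cells in 96-well plates; compound added at one concentration; 48 h incubation; percent growth measured; values under 10 scored active.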 A number with no mark means an inactive call. Active and inactive are the calls of the source.

As for `Cc1ccc(-c2nc(N3CCCNCC3)c3oc(-c4ccc(C)cc4)nc3n2)cc1`, the growth with DU-145 prostate was 42%; in the test on K-562 leukemia it was -76% (active); with MALME-3M melanoma, 106%; in the test on MDA-MB-231 breast, -78.8% (active); with RXF 393 renal it was 80.6%; in the test on SF-268 CNS it was 90.2%. Moreover, the growth is 108% in the test on SF-295 CNS; 73.8% in the test on SF-539 CNS; 101% in the test on UACC-257 melanoma; -94.7% (active) in the test with M14 melanoma; -72.9% (active) with HCT-15 colon; -87.1% (active) with HT29 colon. Also, the growth was 97.7% in the test on SNB-75 CNS; 58.2% with SNB-19 CNS; -92.4% (active) in the test with U251 CNS; 88.1% in the test on SK-MEL-5 melanoma; 92% in the test with UACC-62 melanoma; -79.3% (active) in the test on LOX IMVI melanoma. The growth with SK-MEL-28 melanoma is 89.8%.

On to `CN(C)S(=O)(=O)c1cccc(C(=O)Nc2nc(-c3ccc(F)c(F)c3)cs2)c1`, for which the growth in the test with DU-145 prostate was 70.7%; with K-562 leukemia, 39.4%; in the test on MALME-3M melanoma it was 90.9%; with MDA-MB-231 breast, 69.4%; in the test with RXF 393 renal, 55.1%; in the test with SF-268 CNS, 88.9%. Moreover, the growth is 49.3% with SF-295 CNS; 66.4% in the test with SF-539 CNS; 42.5% in the test on UACC-257 melanoma; 60.8% in the test with M14 melanoma; 61.3% in the test on HCT-15 colon; 74.3% in the test with HT29 colon. In addition, the growth was 75.5% in the test with SNB-75 CNS; 92% in the test on SNB-19 CNS; 39.1% with PC-3 prostate; 2.37% (active) with SK-MEL-5 melanoma; 45.9% in the test on UACC-62 melanoma; 71.9% in the test on LOX IMVI melanoma. Moreover, in the test on SK-MEL-28 melanoma, the growth was 102%.

`CC1=NC2=Nn3c(c4cnn(-c5ccccc5)c4n/c3=N\N)NN2C(c2ccccc2)=C1`: the growth in the test with DU-145 prostate is 105%; with K-562 leukemia it was 102%; with MALME-3M melanoma, 87.9%; in the test on MDA-MB-231 breast, 88.7%; with RXF 393 renal, 74%; with SF-268 CNS, 96.1%. For the same compound, the growth is 90.7% in the test on SF-295 CNS; 94.7% in the test on SF-539 CNS; 101% with UACC-257 melanoma; 93.1% in the test with M14 melanoma; 99% in the test on HCT-15 colon; 98.6% in the test on HT29 colon. Moreover, the growth in the test on SNB-75 CNS is 67%; in the test on SNB-19 CNS, 98.4%; with U251 CNS, 99%; in the test with SK-MEL-5 melanoma, 91%; in the test on LOX IMVI melanoma, 92%; in the test with SK-MEL-28 melanoma, 102%.

For the compound `O=C1/C(=C/c2cn(-c3ccccc3)nc2-c2ccccc2)SC(=S)N1C1CCCCC1`, the growth with DU-145 prostate was 106%; in the test on K-562 leukemia it was 101%; in the test with MALME-3M melanoma, 92.3%; in the test with MDA-MB-231 breast it was 89.8%; with RXF 393 renal it was 106%; in the test on SF-268 CNS it was 102%. The growth with SF-295 CNS is 104%; in the test on SF-539 CNS, 99.4%; in the test with UACC-257 melanoma, 102%; in the test on M14 melanoma it was 99.1%; in the test on HCT-15 colon, 109%; with HT29 colon, 111%. Also, the growth in the test on SNB-75 CNS was 99.2%; in the test with SNB-19 CNS it was 96.9%; in the test with PC-3 prostate, 96.3%; in the test with SK-MEL-5 melanoma, 100%; in the test on UACC-62 melanoma, 92.6%; in the test with LOX IMVI melanoma it was 91%. In the test with SK-MEL-28 melanoma, the growth was 101%.

With `COc1ccc(C/C(C)=C(/c2ccc(OCCN(C)C)cc2)c2ccc(OC(=O)NCc3ccccc3)cc2)cc1`, the growth was 81.1% in the test with DU-145 prostate; -29.2% (active) in the test on K-562 leukemia; 88.5% with MALME-3M melanoma; 57.9% in the test on MDA-MB-231 breast; 60.3% in the test on RXF 393 renal; 72.9% in the test on SF-268 CNS. Moreover, the growth in the test with SF-295 CNS is 88%; with SF-539 CNS, 88.9%; with UACC-257 melanoma, 75.8%; with M14 melanoma it was 25.1%; in the test with HCT-15 colon it was 24.3%; in the test on HT29 colon, -13.7% (active). For the same compound, the growth in the test with SNB-75 CNS was 77.7%; in the test on SNB-19 CNS it was 85.6%; in the test on U251 CNS, 45.7%; in the test on SK-MEL-5 melanoma, 63.1%; in the test with UACC-62 melanoma it was 69.3%; in the test on LOX IMVI melanoma it was -12% (active). In the test on SK-MEL-28 melanoma, the growth is 54.6%.

For the compound `COc1ccc(C2CC(c3ccc(Nc4nc(Nc5ccccc5)nc(Nc5ccccc5)n4)cc3)=NN2C(C)=O)cc1` (stereo unspecified), the growth was 144% in the test on DU-145 prostate; 75.2% with K-562 leukemia; 110% with MALME-3M melanoma; 95.5% with MDA-MB-231 breast; -10.9% (active) with RXF 393 renal; 139% in the test with SF-268 CNS. The growth in the test on SF-295 CNS was 99.5%; in the test with SF-539 CNS, 121%; with UACC-257 melanoma, 88.4%; with M14 melanoma, 107%; in the test with HCT-15 colon, 96.9%; with HT29 colon, 101%. Further, the growth with SNB-75 CNS was 89.8%; in the test with SNB-19 CNS it was 88.7%; in the test with U251 CNS, 88.1%; in the test on SK-MEL-5 melanoma it was 83.5%; with UACC-62 melanoma, 94.3%; with LOX IMVI melanoma, 103%. The growth in the test with SK-MEL-28 melanoma is 109%.

On to `Cc1ccc(Nn2c(SCC(=O)Nc3nc(-c4ccccc4)cs3)nc(C)c2C)cc1`, for which the growth in the test with DU-145 prostate was 83.4%; in the test on K-562 leukemia, 37.7%; with MALME-3M melanoma, 92%; in the test on MDA-MB-231 breast it was 46%; in the test with RXF 393 renal, 61.5%; in the test on SF-268 CNS it was 81.7%. Further, the growth is 46.1% in the test with SF-295 CNS; 73.7% in the test on SF-539 CNS; 54.1% in the test on UACC-257 melanoma; 77% in the test with M14 melanoma; 67.2% with HCT-15 colon; 56.1% in the test with HT29 colon. The growth is 24.4% with SNB-75 CNS; 74.3% in the test with SNB-19 CNS; 49.3% in the test on U251 CNS; -66.7% (active) with SK-MEL-5 melanoma; 51.8% in the test on UACC-62 melanoma; 51.9% with LOX IMVI melanoma. The growth in the test with SK-MEL-28 melanoma is 82.8%.

In the case of `COc1ccc2[nH]c(C(=O)N3CCN(C(=O)OCc4ccc5c(Cl)cc(Cl)c(O)c5n4)CC3)cc2c1`, the growth is -88.6% (active) in the test on DU-145 prostate; 4.22% (active) in the test on K-562 leukemia; -94.4% (active) with MALME-3M melanoma; -82.2% (active) in the test with MDA-MB-231 breast; -92.9% (active) with RXF 393 renal; -91.1% (active) in the test with SF-268 CNS. The growth in the test on SF-295 CNS was 34%; with SF-539 CNS it was -99.3% (active); with UACC-257 melanoma, -43.2% (active); with M14 melanoma, -66.4% (active); in the test with HCT-15 colon, -44.2% (active); in the test on HT29 colon, -67.1% (active). Besides, the growth with SNB-75 CNS is -98.5% (active); in the test on SNB-19 CNS it was 35.3%; in the test on PC-3 prostate it was -73.4% (active); with SK-MEL-5 melanoma, -99% (active); with UACC-62 melanoma, -97.4% (active); in the test on LOX IMVI melanoma, -95.3% (active). Moreover, in the test with SK-MEL-28 melanoma, the growth was -95.8% (active).
